Rows were chosen to be rich in hits. Some 7.5% of all compounds tested hit in one or more screens of this group.
SMN2 splice up = qHTS Assay for Enhancers of SMN2 Splice Variant Expression | HEK293 SMN2-luciferase splicing reporter, luminescence, 30-36 h | Potency, µM (series often up to 46.1 µM), for inactives: at the top dose activity change, positive = activation, actives largely listed as activators | 2.8% of 210,000 active | AID 1458, 2008; further: % of control where 0% means no effect; nearly all actives have a fitted effect of over 55% in size
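qHTS luciferase splicing reporter: luminescence rises when SMN2 exon 7 is included in transfected HEK293 cells. Compound exposure lasted 30-36 h at 37C, with 4.5 mM final sodium butyrate as control, followed by a ONE-Glo read.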
Rab9 promoter act = qHTS Assay for Rab9 Promoter Activators; Huh7 Rab9 promoter-luciferase reporter, luminescence, 24 h; Potency, µM (series often up to 9.22 µM), without a hit: at the top dose activation, negative = inhibition, hits mostly activators; 2.8% of 320,000 active; AID 485297, 2010; further: % of control where 0% means no effect; nearly all actives have a fitted effect of over 60% in size
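Measured in stably transfected Huh7 cells bearing a Rab9 promoter–luciferase construct: 24 h compound treatment at 37 °C, followed by luminescence detection.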
Luc counter = Counterscreen for Luciferase (Kinase-Glo TM) Inhibition. Kinase-Glo luciferase, ATP luminescence, 8 min. Luciferin 4-monooxygenase (Photuris pensylvanica), Q27757. 0.28% of 200,000 active. AID 1379, 2008. Potency, µM (highest dose often 38.3 µM), inactives show at the highest dose activity change, negative = inhibition, most hits filed as inhibitors; further: on the % scale 0 is the no-effect control and ±100 the full control effect; nearly all actives have a fitted effect of over 60% in size
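Light output from Kinase-Glo luciferase with luciferin and 10 uM ATP in 50 mM imidazole pH 7.2, KCl, MgCl2, Tween 20, BSA; compound pin-delivered, 8-min ambient incubation, then luminescence read.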
NPC1 promoter act = qHTS Assay for NPC1 Promoter Activators. Huh7 NPC1 promoter luciferase reporter, 24 h. Potency, µM (doses to about 9.22 µM), for inactives: at the top dose activation, hits mostly activators. 2.4% of 320,000 active; further: % of control where 0% means no effect; nearly all actives have a fitted effect of over 60% in size
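Luminescence from an NPC1 promoter-driven luciferase reporter in stably transfected Huh7 cells was measured after 24 h compound treatment at 37 °C, followed by 10 min ambient incubation with luciferase detection reagent.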
ELG1 genotoxic = qHTS screen for small molecules that induce genotoxicity in human embryonic kidney (HEK293T) cells expressing luciferase-tagged ELG1; HEK293T ELG1-luciferase reporter, luminescence, 16 h; Potency, µM (titrated, usually from 46 µM), without a hit: top-dose activity change, positive = activation, most hits filed as activators; 1.3% of 330,000 active; AID 504466, 2011; further: % of control where 0% means no effect; nearly all actives have a fitted effect of over 60% in size
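ELG1-luciferase HEK293T cells, 2,000/well; compound pinned in; 16 hr, 37 °C, 5% CO2; ONE-Glo, 30 min RT; luminescence on CCD imager.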
FLuc counter = qHTS profiling assay for firefly luciferase inhibitor/activator using purifed enzyme and Km concentrations of substrates (counterscreen for miR-21 project); 6.9% of 360,000 active; Potency, µM (titrated, usually from 57.5 µM), without a hit: at the top dose activity change, negative = inhibition, most hits filed as inhibitors; purified FLuc, Km substrates, luminescence inhibition; Luciferin 4-monooxygenase (Photinus pyralis), P08659;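 further: plate controls were vehicle for no effect and reference inhibitor for full effect; nearly all actives have a fitted effect of over 55% in size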
Target sequence (P08659 whole entry, looked up): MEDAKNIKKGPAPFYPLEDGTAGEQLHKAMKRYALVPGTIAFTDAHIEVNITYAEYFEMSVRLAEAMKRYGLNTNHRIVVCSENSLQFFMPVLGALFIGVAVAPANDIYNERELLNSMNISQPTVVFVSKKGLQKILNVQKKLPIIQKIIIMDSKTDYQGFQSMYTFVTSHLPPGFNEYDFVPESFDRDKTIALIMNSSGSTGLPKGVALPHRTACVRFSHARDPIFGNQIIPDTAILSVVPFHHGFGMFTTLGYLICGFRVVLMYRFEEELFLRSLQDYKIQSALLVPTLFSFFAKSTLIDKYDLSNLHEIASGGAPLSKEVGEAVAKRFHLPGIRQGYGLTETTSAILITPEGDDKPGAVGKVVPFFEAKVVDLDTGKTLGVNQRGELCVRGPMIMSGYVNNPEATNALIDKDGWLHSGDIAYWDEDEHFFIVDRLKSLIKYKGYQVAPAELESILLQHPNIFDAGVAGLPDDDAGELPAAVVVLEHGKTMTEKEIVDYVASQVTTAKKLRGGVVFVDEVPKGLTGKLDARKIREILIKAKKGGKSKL
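Purified P. pyralis luciferase (10nM final) with 10uM D-luciferin and 10uM ATP (Km levels) in 50mM Tris acetate pH 7.5, 10mM Mg acetate, 0.01% Tween-20, 0.05% BSA; qHTS 6-point titration, ~60 µM downward; luminescence read.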
Active calls of the source: *; ? = inconclusive; / = no result given; [ ] = remark or other dose. The call rests on the fitted dose curve; in most records, active means well fitted curve in the direction sought with a large enough effect; inconclusive means small, poorly fitted or top-dose-only effect, or another doubt; inactive means no such curve, though single readings can be large; an effect the other way counts as inactive or inconclusive. Potency means the concentration at half of the fitted maximal effect.

SMILES	SMN2 splice up	Rab9 promoter act	Luc counter	NPC1 promoter act	ELG1 genotoxic	FLuc counter
COc1cccc(NC(=O)c2ccc(CN3CCOCC3)cc2)c1	?	3.2µM*	-5%	4µM*	8%	11µM*
O=C(CN1C(=O)CSc2ccc(S(=O)(=O)N3CCOCC3)cc21)NCc1ccc(F)cc1	/	6%	/	3%	-1%[9.26 µM]	0%
COc1ccc(OCc2cccc(C(=O)Nc3ccc(CN4CCCCC4)cc3)c2)cc1	1.8µM*	0.89µM*	-5%	1.1µM*	?	12µM*
C/C(=N\NC(=O)CCCOc1ccc(Cl)cc1C)c1ccc(C)o1	-23%	-6%	-3%	-2%	-2%	-13%
Cc1ccc(O)c(N=Cc2cc(Cc3ccccc3)cc([N+](=O)[O-])c2O)c1	1%	-2%	-1%	-4%	-7%	?
CNc1ccccc(-c2ccc3ccccc3n2)c1=O	11µM*	3.5µM*	-4%	?	?	9.5µM*
Cc1ccc(S(=O)(=O)N2CCN(C(=O)CN3C(=O)c4ccccc4C3=O)CC2)c(C)c1	/	1%	/	-3%	-1%	1%
CCOc1ccccc1OCCCCn1c(-c2ccc(Cl)cc2)nc2ccccc2c1=O	-14%	/	/	/	/	-3%
CC(C)C[C@@H](CC(=O)N[C@@H](CCCN)CC(=O)N[C@@H]1CCCC[C@H]1C(=O)N[C@H](CC(=O)N[C@@H](CCC(=O)O)CC(=O)O)CC(C)C)NC(=O)[C@@H]1CCCC[C@H]1N	6%	/	-1%	/	/	/
CSc1cccc(NC(=O)Nc2ccccc2)c1	?	29%	-5%	29%	?	13µM*
Cc1ccc(-n2cccc2/C=C2/C(=N)N3C(=NC2=O)SN=C3S(C)(=O)=O)cc1Cl	12%	3%	2%	-4%	5%	-4%
Cc1ccc(-c2cc(C(=O)Nc3cccc(S(=O)(=O)N(C)C)c3)c3ccccc3n2)o1	/	16%	/	-6%	-9%	9.5µM*
O=C(Nc1ccc(F)cc1F)c1ccc(-c2ccccc2)s1	22%	/	/	/	/	-20%
CCN(CC)S(=O)(=O)c1ccc2c(c1)N(CC(=O)Nc1ccc(C)cc1C)C(=O)C1CCCN21 (stereo not drawn)	/	/	/	/	/	-6%
CCOc1cc(/C=N/NC(=O)COc2ccc(C)cc2)ccc1OC(=O)c1cccs1	1%	5%	-1%	1%	4%	5%
O=C(OCc1nc2ccccc2s1)c1ccc(Br)s1	-14%	14%	-8%	12%	4%	19µM*
Cc1c(OCc2ccc(C(=O)O)o2)ccc2c3c(c(=O)oc12)CCC3	12%	2%	-3%	-1%	?	19µM*
Cc1[nH]c2ccccc2c1/C=N/Nc1ccccc1[N+](=O)[O-]	1%	?	-29%	8%	14%	17µM*
Cc1ccc(/C=C2/NC(=O)N(Cc3ccccc3F)C2=O)s1	/	-7%	/	-4%	6%	8%
CCS(=O)(=O)N1CCc2cc(C(=O)N3CCN(c4ccccc4)CC3)ccc21	/	/	/	/	/	2%
CCOC(=O)c1cc(-c2cccnc2)nn1-c1ccccc1C	1%	0%	2%	-4%	0%	-2%
CCn1c(=O)c(C(=O)Nc2ccc(C(C)=O)cc2)nc2ccccc21	28%	/	/	/	/	15µM*
O=C(CCSCc1ccccc1Cl)N1CCN(c2ccc(F)cc2)CC1	/	/	/	/	/	-12%
Cc1nc(Nc2ccc3c(c2)OCO3)c2oc3ccccc3c2n1	-14%	4%	-8%	16%	2%	30µM*
CC1CN(C(=O)c2ccc(COc3ccccc3Cl)o2)CC(C)O1 (stereo not drawn)	/	-3%	/	-1%	-2%	-3%
Cc1cc(C)c(NC(=O)Cn2c(=O)n(Cc3ccc(C(=O)NCc4ccco4)cc3)c(=O)c3sccc32)c(C)c1	28%	/	/	/	/	-2%
CCC(=O)Nc1ccccc1C(=O)OCC(=O)c1ccccc1	16µM*	3.5µM*	4%	2.8µM*	?	21µM*
Cc1ccnc(NC(=O)c2ccc(Cl)c(S(=O)(=O)N3CCCCC3)c2)c1	/	13%	/	4%	-2%	/
